# Compound activity: PubChem, National Center for Advancing Translational Sciences (NCATS)
# IMPase Li cell: qHTS Assay for Identifying the Cell-Membrane Permeable IMPase Inhibitors: Potentiation with Lithium. CHO-M1 cells, IP1 TR-FRET (IP-One), carbachol + lithium. Potency, µM (top dose mostly 59.4 µM), for the others: top-dose activity, negative = IMPase inhibition, hits mostly inhibitors. hit rate 0.35% among 210,000; active means well fitted curve in the direction sought with a large enough effect; inconclusive means small, poorly fitted or top-dose-only effect, or another doubt; inactive means no such curve, though single readings can be large; an effect the other way counts as inactive or inconclusive;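 further: IP1 builds up when IMPase is blocked and the TR-FRET signal falls; potency means the concentration at half of the fitted maximal effect; plate controls were basal vehicle for no effect and high inhibitor control for full effect; nearly all actives have a fitted effect of over 50% in size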
#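 Test compounds were applied to CHO-M1 cells previously cultured for 16–30 h at 2000 per well. A small lithium amount accompanied them; after 30 min at 37C, IP1 was quantified by TR-FRET.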
# ALDH1A1 block: qHTS Assay for Inhibitors of Aldehyde Dehydrogenase 1 (ALDH1A1); hit rate 7.3% among 220,000; Potency, µM (highest dose often 75.3 µM), without a hit: at the highest dose activity, negative = inhibition, usual class: inhibitors; Purified ALDH1A1, NADH fluorescence, propionaldehyde substrate; AID 1030, 2008;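 further: potency means the concentration at half of the fitted maximal effect; plate controls were no enzyme wells and a reference inhibitor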
# Target sequence (P00352 whole entry, looked up): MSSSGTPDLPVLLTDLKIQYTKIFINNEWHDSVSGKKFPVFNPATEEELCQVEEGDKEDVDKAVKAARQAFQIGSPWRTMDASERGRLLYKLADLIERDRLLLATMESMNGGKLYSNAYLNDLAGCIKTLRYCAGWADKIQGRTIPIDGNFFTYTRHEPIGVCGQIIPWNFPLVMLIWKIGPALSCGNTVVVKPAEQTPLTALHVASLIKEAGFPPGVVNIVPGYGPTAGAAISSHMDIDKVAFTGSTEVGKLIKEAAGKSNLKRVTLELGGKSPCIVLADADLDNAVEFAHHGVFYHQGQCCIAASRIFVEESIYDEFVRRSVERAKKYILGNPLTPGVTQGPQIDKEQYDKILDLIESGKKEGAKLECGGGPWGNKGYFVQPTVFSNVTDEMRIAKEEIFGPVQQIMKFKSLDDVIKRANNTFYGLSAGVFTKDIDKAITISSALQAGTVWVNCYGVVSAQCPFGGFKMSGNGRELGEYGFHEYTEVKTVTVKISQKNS
# IMPase inh: qHTS Assay for Identifying the Cell-Membrane Permeable IMPase Inhibitors; AID 901, 2007; 120,000 tested, under 10 active; inhibition (IP1 accumulation), % at 46.1 µM; Inositol monophosphatase 1 (Rattus norvegicus), P97697; CHO-M1 cells, IP1 accumulation, HTRF TR-FRET ratio; active means well fitted curve in the direction sought with a large enough effect in the signal ratio, not every such curve was filed as active; inconclusive means small, poorly fitted or top-dose-only effect, or a change in a side signal; inactive means no such curve, though single readings can be large or run the other way; the % refers to the signal ratio;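 further: cells stimulated with carbachol in lithium chloride buffer; plate controls were DMSO basal wells for no effect and reference inhibitor wells for full effect; higher means more IMPase inhibition seen as more IP1 and lower FRET ratio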
# Target sequence (P97697 whole entry, looked up): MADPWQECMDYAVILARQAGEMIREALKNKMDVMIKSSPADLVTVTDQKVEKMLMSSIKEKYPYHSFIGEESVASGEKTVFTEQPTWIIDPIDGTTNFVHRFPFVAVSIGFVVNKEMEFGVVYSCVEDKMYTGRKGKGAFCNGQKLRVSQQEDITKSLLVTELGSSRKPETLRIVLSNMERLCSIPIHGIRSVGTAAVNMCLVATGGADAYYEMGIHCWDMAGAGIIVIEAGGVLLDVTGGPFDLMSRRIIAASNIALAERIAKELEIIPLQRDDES
#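 CHO-M1, 2000 cells/well, cultured 16–30 h; cpd up to 46 uM; carbachol (50 uM solution, stimulation buffer w/ 50 mM LiCl, pH 7.4), 30 min 37C; IP-One TR-FRET, 10 min RT; Ex 320/Em 665, 620; Hill-fit AC50.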
# PNC assembly inh: High Content Assay for Compounds that inhibit the Assembly of the Perinucleolar Compartment. AID 2417, 2010. activity change (PNC), negative = inhibition, % at 10 µM. PC3M PTB-GFP, PNC prevalence imaging, 16 h; hits give low values. hit rate 3.1% among 140,000;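 active means readout at or below -70, meaning at least 70% loss of cells showing the perinucleolar compartment, a nuclear body marking cancer cells; inconclusive means readout between -30 and a set limit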;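 further: plate controls were DMSO wells for no effect and camptothecin positive control wells for full effect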
#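 PC3M cells stably expressing PTB-GFP, 750–1000 cells/well, treated 16 h at 37 °C with compound (23 nl of library stock), in duplicate. After paraformaldehyde fixation and Hoechst stain, imaged at 20x; PNC prevalence scored by image analysis.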
# NPSR antag: qHTS Assay for Antagonists of the Neuropeptide S Receptor: cAMP Signal Transduction; CHO-NPSR cells, cAMP TR-FRET, antagonist mode; Q6W5P4; hit rate 1% among 220,000; Potency, µM (doses to about 38.3 µM), inactives show at the top dose activity change, negative = inhibition, hits mostly inhibitors; AID 1461, 2008; active means well fitted curve in the direction sought with a large enough effect; inconclusive means small, poorly fitted or top-dose-only effect, or another doubt; inactive means no such curve, though single readings can be large; an effect the other way counts as inactive or inconclusive; further: potency means the concentration at half of the fitted maximal effect; nearly all actives have a fitted effect of over 50% in size
# HPGD inh: qHTS Assay for Inhibitors of HPGD (15-Hydroxyprostaglandin Dehydrogenase); 15-hydroxyprostaglandin dehydrogenase [NAD(+)] (Homo sapiens), P15428; purified HPGD, NADH fluorescence kinetic, PGE2 substrate; Potency, µM, inactives show at the highest dose activity change, negative = inhibition, most hits filed as inhibitors; hit rate 4.3% among 150,000; further: potency means the concentration at half of the fitted maximal effect
#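 20 nM HPGD preincubated 15 min at room temperature with compound in 50 mM Tris-HCl pH 8, 0.01% Tween 20. Started with 1 mM NAD+ and 30 uM prostaglandin E2; NADH fluorescence (360/450 nm) read 5 times over 30-s intervals, last minus first.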
# * marks the source's active call; other numbers are inactive results; ? = inconclusive; / = no result shown; [ ] = dose if it differs, or a comment. A selection: hits, their analogues and other compounds. The true share with any hit is near 11%. Unless noted, the call rests on the fitted dose curve; in most records, active means well fitted inhibition curve with a large enough effect (not every such curve was filed as active); inconclusive means small, poorly fitted or top-dose-only effect, or another doubt; inactive means no such curve, though single readings can be large or run the other way. Unless noted, on the % scale 0 is the no-effect control and ±100 the full control effect.
SMILES,IMPase Li cell,ALDH1A1 block,IMPase inh,PNC assembly inh,NPSR antag,HPGD inh
Cc1ccc2c(c1)C(O)(CC(=O)/C=C/C=C/c1ccccc1)C(=O)N2 (stereo not drawn),8%,-3%,/,-92*,-5%,-24%
Cc1ccc(NC2c3ncccc3C(=O)N2c2ccccc2C)cc1C (stereo not drawn),13%[38.3 µM],?,-4,8,-11%[46.1 µM],16µM*
Cc1[nH]nc(SCC(=O)NCc2ccc(F)cc2)c1[N+](=O)[O-],2%,14%,-9,?,14%,-15%
C#CC(CC)(CC)NC(=O)Nc1ccccc1C(=O)OC,7%,-6%,/,/,-3%,/
CCc1c(C)c(C#N)c2nc3ccccc3n2c1N1CCN(c2cc(C)ccn2)CC1,0%[38.3 µM],7%,6,26,-7%[46.1 µM],-2%
CCn1c(C)c(C(C)=O)c(N2CCN(c3cccc(Cl)c3)CC2)nc1=S,22%[38.3 µM],14µM*,23,6,-10%[46.1 µM],?
COC(=O)c1sc(NC(=S)NC(=O)c2cccc(C)c2)nc1C,-9%,3%,/,13,-26%,-4%
ClC(Cl)c1nnc(-c2ccccc2)c(-c2c[nH]c3ccccc23)n1,4%,?,/,-17,-16%,-14%
CC(=O)[C@@]1(O)CC[C@H]2[C@@H]3CCC4=CC(=O)CC[C@]4(C)[C@H]3CC[C@@]21C,14%,5%,/,51,-16%,-18%
CCCn1c(SCC(=O)OCc2ccccc2)nc2c1c(=O)n(C)c(=O)n2C,9%[38.3 µM],22µM*,0,6,-21%[46.1 µM],-6%
O=C(CSc1nc2scc(-c3ccco3)c2c(=O)n1-c1ccccc1)N1CCOCC1,?,?,-17,-18,-21%[46.1 µM],-13%
CCOC(=O)C1=C(SCC)c2cc3c(n2C1=O)CCCC3,21%,?,35,-23,13µM*,-5%
O=C(Oc1ccc2c(=O)c(Cl)coc2c1)c1cccnc1,-26%[38.3 µM],20µM*,1,-26,-13%[46.1 µM],-21%
Cc1onc(-c2ccccc2Cl)c1C(=O)O/N=C(\N)c1ccc([N+](=O)[O-])o1,/,13µM*,/,/,44%,/
S=c1[nH]nc(-c2cccnc2)n1Cc1ccccc1,27%[38.3 µM],14µM*,-5,37,-8%[46.1 µM],-27%
CC1=C(C(=O)c2ccccc2)C(c2ccc(O)cc2)NC(=S)N1 (stereo not drawn),/,/,/,/,17%,/
O=C1CC(c2ccco2)CC(O)=C1C=NCCN1CCNCC1 (stereo not drawn),33%[38.3 µM],13µM*,0,-30,7%[46.1 µM],-17%
C/C(Cl)=C/Cn1c(SC(C)C)nc2c1c(=O)[nH]c(=O)n2C,-5%[38.3 µM],5µM*,?,22,-11%[46.1 µM],?
CCN(CC)Cc1c(O)ccc2occ(C(=O)c3ccc(OC)cc3)c12,10%,?,1,36,5%,-16%
CC(C)CCn1c(CN2CCN(Cc3ccccc3)CC2)nc2c1c(=O)[nH]c(=O)n2C,25%[38.3 µM],?,7,2,-12%[46.1 µM],-14%
Fc1ccc(CSc2nnc(-c3cccs3)o2)cc1,-3%[38.3 µM],-14%,5,?,?,16µM*
COc1nccnc1NS(=O)(=O)c1ccc(N=Cc2c(C)[nH]n(-c3ccccc3)c2=O)cc1,1%,-12%,/,18,-17%,?
Cc1nn2c(C(F)(F)F)cc(-c3ccc(Cl)cc3)nc2c1C(=O)N1CCOCC1,-8%[38.3 µM],11µM*,12,?,-15%[46.1 µM],?
CCn1c(SCc2ccc(C(=O)Nc3nccs3)cc2)nnc1-c1ccc(N)cc1,9%[38.3 µM],16%,9,8,-10%[46.1 µM],-22%
Cc1ccc(NC(=O)C(=O)NCc2ccccn2)cc1,11%,0%,/,/,19%,/
SMILES,IMPase Li cell,ALDH1A1 block,IMPase inh,PNC assembly inh,NPSR antag,HPGD inh
O=C(CSc1nc2ccccc2s1)Nc1cc(C(=O)O)cc(C(=O)O)c1,-1%,0%,/,/,24%,/
c1ccc(Cc2nnc3sc(C4COc5ccccc5O4)nn23)cc1 (stereo not drawn),18%,25µM*,2,?,2%[46.1 µM],14µM*
O=C(c1ccc(S(=O)(=O)N2CCOCC2)cc1)N1CCN(c2ccc(F)cc2)CC1,-7%[38.3 µM],-7%,-1,18,-10%[46.1 µM],-4%
CC(NC(=O)C1CCC1)c1ccc(Cl)cc1 (stereo not drawn),17%[38.3 µM],0%,-3,35,-4%[46.1 µM],14µM*
CCOc1ccc2cc(C#N)c(SCC(=O)N3CCOCC3)nc2c1,2.8µM*,3.5µM*,-20,?,-1%[46.1 µM],?
CCOc1ccc(N2C(=O)CNC2=S)cc1,-2%,2%,/,/,-1%,/
S=C(Nc1ccccn1)c1ccccn1,16%[38.3 µM],3.5µM*,5,26,2µM*,8.9µM*
CC(=O)C1C(c2ccccc2Cl)NC(=O)NC1(O)C(F)(F)F (stereo not drawn),0%[38.3 µM],-8%,6,-25,-10%[46.1 µM],-27%
O=C1/C(=C/c2cccs2)SC(=S)N1c1ccccc1,5%[38.3 µM],9%,2,6,5%[46.1 µM],-7%
O=C(OC(C(=O)Nc1cccc(C(F)(F)F)c1)c1ccccc1)C1CCCCC1 (stereo not drawn),14%,14µM*,14,-23,-57%,-23%
C/C(=N/OC(=O)c1c(-c2ccccc2Cl)noc1C)c1cnccn1,20%,?,/,/,26%,/
Cc1ccc(C(=O)OCC(=O)Nc2ccc(N(C)C)cc2)cc1NC(=O)c1ccco1,36%[38.3 µM],12µM*,2,?,-20%[46.1 µM],-17%
Cc1ccc(C(=O)/C=C/C(=O)c2ccc(C)cc2)cc1,16%,0.89µM*,/,/,?,/
COc1ccc(CC(=O)Nc2nc3ccccc3s2)cc1S(=O)(=O)N1CCOCC1,4%[38.3 µM],13%,8,?,-20%[7.67 µM],-2%
CN1CCc2nc(SCc3ccc(C(C)(C)C)cc3)c(C#N)cc2C1,11%[38.3 µM],0%,1,93,-14%[46.1 µM],28µM*
CC(C)COC(=O)c1ccccc1N1C(=O)C2C3CCC(C3)C2C1=O (stereo not drawn),-6%,16%,/,-28,4%,1%
